High-throughput results (PubChem BioAssay)
Most compounds without a hit are left out; they make up all but 6.4% or so of the library.
Luc counter: blocks Kinase-Glo luciferase, a counter-screen artifact; Q27757; Kinase-Glo luciferase, ATP luminescence, 8 min; Potency, µM (top dose mostly 38.3 µM), for the others: at the top dose activity change, negative = inhibition, actives largely listed as inhibitors; hit rate 0.28% among 200,000; AID 1379; further: nearly all actives have a fitted effect of over 60% in size
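Compound is pinned into ATP-containing buffer (10 uM ATP, imidazole pH 7.2, 7 mM MgCl2). Kinase-Glo luciferase reagent is then added. Light output is recorded following an 8-min room-temperature incubation.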
RORgamma inh: blocks mouse ROR gamma transcriptional activity. P51450. Drosophila S2 Gal4-RORgamma UAS-luciferase reporter, 20 h. Potency, µM (titrated, usually from 53.6 µM), inactives show top-dose activity change, negative = inhibition, most hits filed as inhibitors. hit rate 5.4% among 310,000. AID 2551; further: nearly all actives have a fitted effect of over 60% in size
Target sequence (P51450 whole entry, looked up, the tested form may be a part): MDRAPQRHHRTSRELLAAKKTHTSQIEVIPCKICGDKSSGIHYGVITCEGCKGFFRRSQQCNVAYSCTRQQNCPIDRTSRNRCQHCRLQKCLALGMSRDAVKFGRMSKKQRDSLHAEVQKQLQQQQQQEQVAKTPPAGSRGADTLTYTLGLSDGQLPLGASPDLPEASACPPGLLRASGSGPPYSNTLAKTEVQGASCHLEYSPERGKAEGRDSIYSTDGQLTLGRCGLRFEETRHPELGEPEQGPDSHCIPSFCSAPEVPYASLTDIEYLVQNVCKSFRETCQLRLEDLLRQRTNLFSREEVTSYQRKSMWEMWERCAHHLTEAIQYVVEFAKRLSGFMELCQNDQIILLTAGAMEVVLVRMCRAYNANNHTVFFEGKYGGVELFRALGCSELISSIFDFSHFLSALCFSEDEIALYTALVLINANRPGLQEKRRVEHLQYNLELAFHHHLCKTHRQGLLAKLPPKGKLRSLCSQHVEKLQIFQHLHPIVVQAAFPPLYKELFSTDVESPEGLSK
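Using a luciferase readout, inhibitors were identified by reduced reporter activity in Drosophila cells coexpressing a copper-inducible Gal4–ROR gamma fusion and UAS-driven Photinus luciferase, incubated 20 hr after 700 uM copper sulfate.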
VP16 counter: inhibits Gal4-VP16 luciferase reporter, ROR gamma counter-screen. Drosophila S2 Gal4-VP16 UAS-luciferase, luminescence, 20 h. Potency, µM (series often up to 53.6 µM), without a hit: at the top dose activity, negative = inhibition, usual class: inhibitors. hit rate 3.5% among 310,000. AID 2546;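 further: Gal4-VP16 expression switched on by copper sulfate through the metallothionein promoter; nearly all actives have a fitted effect of over 50% in size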
Starred values were filed as active, the others as inactive; ? = inconclusive; . = no result shown; [ ] = dose if it differs, or a comment. The call rests on the fitted dose curve; in most records, active means well fitted curve in the direction sought with a large enough effect; inconclusive means small, poorly fitted or top-dose-only effect, or another doubt; inactive means no such curve, though single readings can be large; an effect the other way counts as inactive or inconclusive. On the % scale 0 is the no-effect control and ±100 the full control effect; potency means the concentration at half of the fitted maximal effect.

SMILES	Luc counter	RORgamma inh	VP16 counter
O=C(C1CCN(Cc2ccc(OCc3ccccc3)cc2)CC1)N1CCCC1	2%	-36%	-1%
CC(=O)Nc1ccc(/C(C)=N/Nc2nc(Nc3ccccc3)nc(N3CCOCC3)n2)cc1	-6%	10µM*	?
CCCCNC(=O)CCC(=O)N1CCN(C(c2ccccc2)c2ccccc2)CC1	.	?	0%
COc1ccc(CCN(C)CCc2ccc(OC)c(OC)c2)cc1OC	-3%	8%	2%
Cc1ccc(N2CN(Cc3ccco3)CNC2=S)c(C)c1	-1%	-2%	-3%
COc1ccc2c(c1)C(=O)[C@@H](OC(=O)NCCc1ccc(OC)c(OC)c1)[C@H](c1ccc(OC)c(Br)c1)O2	1%	-13%	-3%
COc1ccccc1Cn1c(CCCO)nc2ccccc21	-5%	-31%	13%
O=C(CSc1nnc(-c2ccc3c(c2)OCO3)o1)Nc1ncc(C(F)(F)F)cc1Cl	-2%	4µM*	?
O=C(C1CC1)N1N=C(c2ccncc2)CC1(O)C(F)(F)F (stereo unspecified)	3%	-42%	-3%
CC(=O)/C(N=Nc1ccc2c(c1)OCCO2)=C(\C)O	?	17%	-22%
CC1CCCCN1S(=O)(=O)c1ccc(C(=O)Nc2nnc(-c3ccncc3)o2)cc1 (stereo unspecified)	0%	6%	8%
O=C(Nc1ccc(N2CCN(C(=O)c3cccs3)CC2)cc1)c1ccc([N+](=O)[O-])o1	.	13µM*	?
O=C(CC1CCCC1)Nc1nc2ccccc2[nH]1	-6%	8.9µM*	?
Cc1nc2ccccn2c1C(=O)N/N=C/c1ccc(F)cc1	.	36%	1%
CCOC(=O)N1CCC(=NNC(=O)c2ccc(O)cc2)CC1	0%	8.9µM*	?
COC(=O)c1ccc(/C=N/Nc2nc(-c3ccccc3)cs2)cc1	.	-22%	-11%
CN(C)c1nc(-c2cn(CCC#N)c3ccccc23)cs1	.	13%	5%
CCCCOc1cccc(-c2cc(C(=O)NNC(=S)NCC)c3ccccc3n2)c1	0%	-40%	?
NS(=O)(=O)OCCCc1ccc(C(F)(F)F)cc1	.	7%	2%
O=C(COc1ccc(Cl)cc1Cl)NNC(=S)Nc1ccc(F)cc1	.	3.5µM*	?
Cc1ccc(N=C2SC(C(=O)Nc3ccc(OC(F)(F)F)cc3)C(N)=C2C(=O)Nc2c(C)cc(C)cc2C)cc1 (stereo unspecified)	4%	?	?
CNn1cnc2ccsc2c1=O	.	-16%	0%
CCN1C(=O)[C@H]2[C@H]3[C@H](O)[C@H](O)C/C(=N/OC[C@@H]4O[C@H](c5ccccc5)C=C[C@@H]4Oc4ccc(OC)cc4)[C@@H]3CC[C@@H]2C1=O	.	9%[10 µM]	9%[10 µM]
NS(=O)(=O)c1ccc(-c2ccc(/C=N/Nc3ccc(C(=O)O)cc3)o2)cc1	.	10µM*	-2%
Cc1ccc(-c2ccc(S(=O)(=O)Nc3cccnc3)cc2)cc1	.	30%	?
SMILES	Luc counter	RORgamma inh	VP16 counter
COc1cc(OC)cc(C(=O)NC(C(=O)N2CCc3ccccc3C2)C(C)C)c1 (stereo unspecified)	.	40%	-9%
CCc1nnc(NC(=O)c2ccc3ccccc3n2)s1	?	3%	-2%
COc1ccc(-n2c(-c3ccccc3)nc(=S)c3c2CCCC3)cc1	-4%	14µM*	?
Cc1ccc(-n2c(=O)c3c4c(sc3n3c(=S)[nH]nc23)CCC4)cc1	.	11µM*	-3%
C=CCOC(=O)C(C(C)=O)C(NC(=O)OC)c1cccc(F)c1 (stereo unspecified)	.	1%[10 µM]	-13%[10 µM]
C=CCn1c(O)c(N=NC(=S)Nc2ccc(OC)cc2)c2ccccc21	3%	3.2µM*	4µM*
Cc1nnc(SCC(=O)Nc2ccc3c(c2)OCO3)n(N)c1=O	-3%	2%	-3%
CCCCc1ccc(NC(=S)NCc2cccc(OC)c2)cc1	1%	3.5µM*	0%[10 µM]
c1ccc2c(N3CCNCC3)nc(-c3ccoc3)nc2c1	-1%	15%	-6%
N#C/C(=C(/O)COC(=O)Cc1c[nH]c2ccccc12)c1nc2ccccc2[nH]1	-3%	10µM*	?
COc1ccc(N(/N=C2\Sc3ccccc3C2=O)C(C)=O)cc1	0%	?	19%
COCCSc1nnc(NC(=O)CSCc2ccccc2)s1	3%	7.9µM*	?
CCCCN1CCCC1C(=O)Nc1c(C)cc(C)cc1C (stereo unspecified)	.	-7%	-2%
Cc1cc(OCC(=O)NC2CCN(Cc3ccccc3)CC2)c2c(C)cc(=O)oc2c1	.	-12%	1%
Cc1ccc(/C([O-])=C(/C(=S)NCCN2CCOCC2)[n+]2ccccc2)cc1[N+](=O)[O-]	1%	-35%	-5%
